According to PubChem BioAssay (NCATS):
Results filed as inconclusive are left out. Entries that show only a call come without a potency. The source made the active and inactive calls. Calls come from the whole dose curve; as a rule, active = well fitted cell-killing curve with a large enough effect; inconclusive = small, poorly fitted or top-dose-only effect; inactive = flat fitted curve, though single readings scatter.

Assay: qHTS of pediatric cancer cell lines to identify multiple opportunities for drug repurposing: Primary screen for TC32 cells (AID 1347089); note: nearly all actives have a fitted effect of over 60% in size
Conditions: TC32 Ewing sarcoma viability, CellTiter-Glo luminescence, 48 h; series mostly up to 45.8 µM
From the text: Drug repurposing or repositioning has been offered as a strategy for drug development in oncology programs. This approach has special potential for childhood cancers and other rare or orphan diseases, where the expected return on new drug development has been a disincentive to pharmaceuticals.
In this project we exploit the poly-pharmacology of drugs to discover new indications via phenotypic screening of a panel of 19 well-characterized cell lines derived from solid tumors seen in children and adolescents. The goal is to identify approved drugs with previously unrecognized anticancer properties that has the potential to reveal new mechanisms and biological processes involved in carcinogenesis or drug resistance. We employed a titration-based paradigm (quantitative high-throughput screening or qHTS), where all compounds were tested at multiple concentrations for their effect on cell viability. Concentration-response curves (CRCs) were derived directly from the primary screen, and both potency and efficacy values were used to identify compounds with robust bioactivity profiles. We screened the NIH Chemical Genomics Center (NCGC) Pharmaceutical Collection (NPC) and Mechanism Interrogation Plate (MIPE) small molecule collections of approved and investigational compounds against these cell lines; and measured metabolically active cells after 48 hours of compound treatment as a proxy for cell viability.
Assay Submitter: Nathalia J. Martinez, National Center for Advancing Translational Sciences, National Institutes of Health, Rockville, MD, USA; email: natalia.martinez@nih.gov
[1] Shen, M et al. Quantitative high-throughput phenotypic screening of pediatric cancer cell lines identifies multiple opportunities for drug repurposing. Oncotarget 2017 Dec 19;9(4):4758-4772. PMID 29435139.
The cells were obtained from University of North Carolina (UNC), Pediatric Preclinical Testing Program (PPT), and Coriell Institute (CI).
qHTS cell viability assay:
Cells were assayed in growth media at a density of 500-1,000 cells/well. Five microliters of cells were dispensed into 1,536-well, white, solid-bottom, TC-treated plates (Greiner Bio One) using a multidrop dispenser and incubated at 37 degrees C, 5% CO2, under a humidified atmosphere for 5 hours. Twenty-three nanoliters of compounds and controls (neutral control DMSO or positive control bortezomib at final concentration of 2.3 uM) were subsequently transferred by Kalypsys pintool. For primary screens, the MIPE collection was tested at 11-point dilutions (final concentrations range from 0.78 nM to 46 µM) and the NPC collection at 8-point dilutions (final concentrations range from 0.59 nM to 46 µM). Compounds tested in follow-up screens were assayed at 11-point dilutions. Cells were incubated for 48 hours, followed by addition of 3 uL of CellTiter-Glo (Promega). After a 15min incubation at room temperature, samples were analyzed for luminescence intensity using a ViewLux High-throughput CCD imager equipped with clear filters.
With `O=[N+]([O-])c1cc([As](=O)(O)O)ccc1O` the Potency was “inactive”. In the case of `c1ccc2c(c1)OCC(C1=NCCN1)O2` (stereo not given), the Potency is reported as “inactive”. With `CCC1(C2=NCCN2)Cc2ccccc2O1` (stereo not given) the Potency was “inactive”. For `O=C1CC[C@@]2(O)[C@H]3Cc4ccc(O)c5c4[C@@]2(CCN3CC2CC2)[C@H]1O5`, the Potency was “inactive”. In the case of `Oc1ccccc1-c1ccccc1`, the Potency is reported as “inactive”. With `c1ccc2c(c1)Nc1ccccc1S2` the Potency was “inactive”. For `N[C@@H](Cc1ccc(Oc2cc(I)c(O)c(I)c2)c(I)c1)C(=O)O`, the Potency was “inactive”. With `CC[N+]1(C)CCCC(OC(=O)C(O)(c2ccccc2)c2ccccc2)C1` (stereo not given) the Potency was “inactive”. For `C[C@]12CC[C@H]3[C@@H](CCC4=CC(=O)CC[C@@H]43)[C@@H]1CC[C@@H]2OC(=O)CCc1ccccc1`, the Potency was “inactive”. With `C[C@]12C/C(=C/O)C(=O)C[C@@H]1CC[C@@H]1[C@@H]2CC[C@@]2(C)[C@H]1CC[C@]2(C)O` the Potency was “inactive”. In the case of `CCC(COC(=O)c1cc(OC)c(OC)c(OC)c1)(c1ccccc1)N(C)C` (stereo not given), the Potency is reported as “inactive”. In the case of `C=C1C[C@@H]2[C@H](CC[C@]3(C)C(=O)CC[C@@H]23)[C@@]2(C)C=CC(=O)C=C12`, the Potency is reported as “inactive”. For `Oc1cc(Cl)ccc1Oc1ccc(Cl)cc1Cl`, the Potency was “inactive”. With `O=c1oc2ccccc2c(O)c1C(CC(O)c1ccc(-c2ccc(Br)cc2)cc1)c1ccccc1` (stereo not given) the Potency was “inactive”. In the case of `CC(=O)[C@H]1CC[C@H]2[C@@H]3CC[C@H]4C[C@H](O)CC[C@]4(C)[C@H]3C(=O)C[C@]12C`, the Potency is reported as “inactive”. With `C=C1CC[C@@]2(O)[C@H]3Cc4ccc(O)c5c4[C@@]2(CCN3CC2CC2)[C@H]1O5` the Potency was “inactive”. In the case of `FC(F)(F)c1cccc(C2=CCN(CCc3ccc4ccccc4c3)CC2)c1`, the Potency is reported as “inactive”. In the case of `CC[C@@H](CO)NC(=O)[C@@H]1C=C2c3cccc4c3c(cn4C)C[C@H]2N(C)C1`, the Potency is reported as “inactive”. In the case of `CNCC(O)c1ccc(O)cc1` (stereo not given), the Potency is reported as “inactive”. In the case of `CC[C@@H](CO)NC(=O)[C@@H]1C=C2c3cccc4[nH]cc(c34)C[C@H]2N(C)C1`, the Potency is reported as “inactive”. With `CNC(=O)c1ccc(N2C(=S)N(c3ccc(C#N)c(C(F)(F)F)c3)C(=O)C23CCC3)cc1F` the Potency was “inactive”. With `CC(C)CC(N(C)C)C1(c2ccc(Cl)cc2)CCC1` (stereo not given) the Potency was “inactive”. In the case of `CC(C)=CCOc1c2occc2cc2ccc(=O)oc12`, the Potency is reported as “inactive”. In the case of `CC(C)(N)Cc1ccc(Cl)cc1`, the Potency is reported as “inactive”. For `Clc1cccc(N2CCNCC2)c1`, the Potency was “inactive”. For `CCCC(C)(COC(N)=O)COC(=O)NC(C)C` (stereo not given), the Potency was “inactive”. For `CN1CCN(C(=O)O[C@H]2c3nccnc3C(=O)N2c2ccc(Cl)cn2)CC1`, the Potency was “inactive”. With `CC[N+](CC)(CC)CC` the Potency was “inactive”. In the case of `CCN(CC)C(=O)N[C@@H]1C=C2c3cccc4[nH]cc(c34)C[C@@H]2N(C)C1`, the Potency is reported as “inactive”. For `N[C@@H]1C[C@H]1c1ccccc1`, the Potency was “inactive”. For `CN(C)[C@@H]1C(=O)C(C(N)=O)=C(O)[C@@]2(O)C(=O)C3=C(O)c4c(O)cccc4[C@@](C)(O)[C@H]3C[C@@H]12`, the Potency was “inactive”. With `O=P1(NCCCl)OCCCN1CCCl` (stereo not given) the Potency was “inactive”. In the case of `NN=C(N)N`, the Potency is reported as “inactive”. With `Cc1cc(SCc2sc(-c3ccc(C(F)(F)F)c(F)c3)nc2C)ccc1OCC(=O)O` the Potency was “inactive”. For `O=C1NCN(c2ccccc2)C12CCN(CC1COc3ccccc3O1)CC2` (stereo not given), the Potency was “inactive”. With `CCCN1CCC[C@@H]2Cc3nc(N)ncc3C[C@H]21` the Potency was “inactive”. With `Clc1ccc(COC(Cn2ccnc2)c2ccc(Cl)cc2Cl)cc1` (stereo not given) the Potency was “inactive”. For `CC(=O)[C@H]1CC[C@H]2[C@@H]3CC[C@H]4C[C@](C)(O)CC[C@]4(C)[C@H]3CC[C@]12C`, the Potency was “inactive”. In the case of `Cc1ccc(-c2nc3ccc(C)cn3c2CC(=O)N(C)C)cc1`, the Potency is reported as “inactive”. For `COc1ccc(Cc2nccc3cc(OC)c(OC)cc23)cc1OC`, the Potency was “inactive”.
